# According to PubChem BioAssay (Tox21):
# Records with an inconclusive call do not appear. A call without a number means that no potency is given here. Unmarked numbers belong to inactive results. Activity calls are given as the source filed them. Unless noted, the call rests on the fitted dose curve; in most records, active means well fitted curve in the direction sought with a large enough effect in the repeat runs; inconclusive means weak or mixed curves; inactive means no such curve, though single readings can be large; an effect the other way counts as inactive or inconclusive.
# Tests used:
# [1] = qHTS assay to identify small molecule agonists of the RXR signaling pathway - cell viability counter screen (AID 1159529);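 further: HEK 293T cells carrying an RXR-alpha UAS beta-lactamase reporter; series mostly up to about 77 µM; nearly all actives have a fitted effect of over 50% in size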
# How it was run: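 In this parallel viability measure, GeneBLAzer RXR-alpha HEK 293T cells (2% charcoal-stripped FBS) were given a 5 hr preincubation, treated with compounds 16 hr at 37 C, and read by CellTiter-Glo luminescence.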
# [2] = qHTS assay to identify small molecule antagonists of the retinoid acid receptor (RAR) signaling pathway - cell viability counter screen (AID 1159551); further: nearly all actives have a fitted effect of over 35% in size
# How it was run: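 Following overnight attachment, C3RL4 reporter cells received DMSO-dissolved compounds and then retinol (1 uM final). Six hours later at 37 C, ATP content was measured by CellTiter-Glo luminescence.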
# [3] = qHTS assay to identify small molecule antagonists of the retinoic acid receptor (RAR) signaling pathway (AID 1159552; further: nearly all actives have a fitted effect of over 50% in size)
# How it was run: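 C3RL4 RARE-luc cells, overnight plating; retinol 1 uM final added right after compound; 6 hr 37 C; luciferase read at 30 min RT.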
# [4] = qHTS assay to identify small molecule agonists of the retinoic acid receptor (RAR) signaling pathway (AID 1159553); further: potency means the concentration at half of the fitted maximal effect
# How it was run: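 Cell line C3RL4, RARE luciferase reporter. Treatment: compounds in DMSO, 6 hr, 37 C, 5% CO2, after overnight plating. Detection: luminescence, 30 min RT after reagent.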
# [5] = qHTS assay to identify small molecule antagonists of the estrogen related receptor (ERR) signaling pathway from Tox21 library - cell viability counter screen (AID 1224834); further: nearly all actives have a fitted effect of over 30% in size; further: potency means the concentration at half of the fitted maximal effect
# How it was run: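 Viability readout (CellTiter-Fluor fluorescence, 30 min at 37 C) multiplexed with the ERR assay; cells treated 17.5 h at 37 C with compounds delivered in DMSO.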
# [6] = molecular target: Luciferin 4-monooxygenase (Photinus pyralis) (UniProt P08659); assay: qHTS assay to identify small molecule inhibitors of firefly luciferase (AID 1224835); further: nearly all actives have a fitted effect of over 25% in size; further: potency means the concentration at half of the fitted maximal effect
# Luciferin 4-monooxygenase (Photinus pyralis), sequence (P08659 whole entry, looked up): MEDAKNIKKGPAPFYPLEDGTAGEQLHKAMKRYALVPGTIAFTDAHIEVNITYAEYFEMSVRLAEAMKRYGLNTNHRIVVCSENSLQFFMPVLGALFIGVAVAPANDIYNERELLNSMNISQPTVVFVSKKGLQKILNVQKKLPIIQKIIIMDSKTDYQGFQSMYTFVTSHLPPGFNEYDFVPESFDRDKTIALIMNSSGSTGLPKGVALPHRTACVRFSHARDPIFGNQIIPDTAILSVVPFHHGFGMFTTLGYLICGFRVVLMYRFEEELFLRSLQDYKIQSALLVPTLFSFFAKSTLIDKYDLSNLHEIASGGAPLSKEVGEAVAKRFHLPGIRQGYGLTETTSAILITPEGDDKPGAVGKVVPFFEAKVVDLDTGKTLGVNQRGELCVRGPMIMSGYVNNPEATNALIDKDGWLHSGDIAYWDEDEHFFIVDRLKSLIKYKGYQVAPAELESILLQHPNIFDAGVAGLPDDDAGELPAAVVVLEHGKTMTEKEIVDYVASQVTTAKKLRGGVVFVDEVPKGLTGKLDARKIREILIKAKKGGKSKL
# How it was run: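 Quantitative HTS format; KM concentrations of both substrates. Purified P. pyralis FLuc activity quantified from luminescence images.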
# [7] = qHTS assay to identify small molecule agonists of the constitutive androstane receptor (CAR) signaling pathway - cell viability counter screen (AID 1224836); further: series mostly up to about 92 µM; nearly all actives have a fitted effect of over 45% in size
# How it was run: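 Using CellTiter-Fluor, viability of HepG2 cells harbouring hCAR and CYP2B6-2.2kb was measured following 23 h incubation with a 15-concentration compound series plus PK11195 (0.75 uM final).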
# [8] = qHTS assay to identify small molecule antagonists of the constitutive androstane receptor (CAR) signaling pathway - cell viability counter screen (AID 1224837); further: nearly all actives have a fitted effect of over 45% in size; further: potency means the concentration at half of the fitted maximal effect
# How it was run: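 Fluorescence from CellTiter-Fluor served as the viability signal. Human hepatoma HepG2 cells stably bearing hCAR and CYP2B6-2.2kb received compound plus CITCO (50 nM final) for 23 hr.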
# [9] = molecular target: Nuclear receptor subfamily 1 group I member 3 (Homo sapiens) (UniProt Q14994); assay: qHTS assay to identify small molecule antagonists of the constitutive androstane receptor (CAR) signaling pathway (AID 1224838);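 further: HepG2 cells stably expressing hCAR with CYP2B6 luciferase reporter stimulated by CITCO; nearly all actives have a fitted effect of over 40% in size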
# Nuclear receptor subfamily 1 group I member 3 (Homo sapiens), sequence (Q14994 whole entry, looked up): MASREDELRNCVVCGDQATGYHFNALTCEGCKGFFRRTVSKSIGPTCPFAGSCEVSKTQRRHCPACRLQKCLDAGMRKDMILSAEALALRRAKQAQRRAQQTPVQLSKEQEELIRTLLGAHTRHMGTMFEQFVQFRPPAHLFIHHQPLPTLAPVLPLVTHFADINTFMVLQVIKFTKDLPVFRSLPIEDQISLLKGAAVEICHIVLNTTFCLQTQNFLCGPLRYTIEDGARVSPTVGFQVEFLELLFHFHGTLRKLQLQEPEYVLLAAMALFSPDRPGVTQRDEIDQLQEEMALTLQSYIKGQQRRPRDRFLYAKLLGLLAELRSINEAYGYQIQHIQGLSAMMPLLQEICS
# How it was run: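 Quantitative HTS in double-stable HepG2-CYP2B6-hCAR cells. After 4 h plating, cells get compound (15 concentrations) and CITCO at 50 nM final, incubate 24 h at 37 C, then ONE-Glo luminescence is read.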
# [10] = molecular target: Nuclear receptor subfamily 1 group I member 3 (Homo sapiens) (UniProt Q14994); assay: qHTS assay to identify small molecule agonists of the constitutive androstane receptor (CAR) signaling pathway (AID 1224839); further: nearly all actives have a fitted effect of over 15% in size; further: potency means the concentration at half of the fitted maximal effect
# How it was run: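 Double-stable HepG2 cells (hCAR, CYP2B6-2.2kb) seeded 4 h before compound addition. Exposure 24 h with 0.75 uM PK11195 final. Luciferase detected by ONE-Glo.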
# [11] = qHTS assay to identify small molecule antagonists of the estrogen related receptor signaling pathway with the pleiotropic PPARgamma coactivator (PGC) from Tox21 10K library - cell viability counter screen (AID 1224840; active means well fitted cell-killing curve with a large enough effect in the repeat runs, not every such curve was filed as active; further: nearly all actives have a fitted effect of over 40% in size)
# How it was run: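 Compounds in DMSO, alongside positive and negative controls, were pinned onto PGC/ERR cells (2,000 per well). Exposure lasted 17.5 hours at 37 C, followed by a 30-minute CellTiter-Fluor incubation and fluorescence reading.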
# [12] = qHTS assay to identify small molecule agonists of the estrogen related receptor signaling pathway with the pleiotropic PPARgamma coactivator (PGC) from Tox21 10K library (AID 1224842); further: nearly all actives have a fitted effect of over 15% in size; further: potency means the concentration at half of the fitted maximal effect
# How it was run: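 PGC/ERR reporter cells (NTP line) were seeded 2,000 per well, rested 6 h at 37 C/5% CO2, then pin-dosed with compounds in DMSO for 18 h at 37 C; luciferase read by One-Glo luminescence after 30 min at room temperature.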
# [13] = qHTS assay to identify small molecule antagonists of the estrogen related receptor signaling pathway with the pleiotropic PPARgamma coactivator (PGC) from Tox21 10K library (AID 1224841; call rule not given here; further: actives are mostly falling curves and most rising ones were filed inactive; nearly all actives have a fitted effect of over 50% in size; further: potency means the concentration at half of the fitted maximal effect)
# How it was run: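 Compound exposure ran 18 hours at 37 C in PGC/ERR cells (2,000/well) that had first rested 6 hours in a 37 C/5% CO2 incubator. Luciferase activity was then detected with One-Glo after a 30-minute room-temperature step.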
Compound,Potency [1],outcome [2],outcome [3],Potency [4],Potency [5],Potency [6],Potency [7],Potency [8],Potency [9],Potency [10],Potency [11],Potency [12],Potency [13]
CCCC1CCCC(=O)O1 (stereo not drawn),inactive,inactive,inactive,inactive,inactive,inactive,inactive,inactive,inactive,inactive,inactive,,
CC(C(=O)O)c1ccc(/C=C2\CCCCC2=O)cc1 (stereo not drawn),inactive,inactive,inactive,15 µM (active),inactive,30.9 µM (active),inactive,inactive,inactive,26.6 µM (active),inactive,,
O=C1OC(=O)C2CC=CCC12 (stereo not drawn),inactive,inactive,inactive,inactive,inactive,inactive,inactive,inactive,inactive,inactive,inactive,,
Clc1ccccc1-c1nc(-c2ccncc2)no1,inactive,inactive,inactive,2.11 µM (active),inactive,2.75 µM (active),inactive,inactive,,10.6 µM (active),inactive,,
CC1=C(C)C(=O)C(C(CCCCCC(=O)O)c2ccccc2)=C(C)C1=O (stereo not drawn),inactive,inactive,inactive,inactive,inactive,inactive,inactive,inactive,,,inactive,,
CCOC(=O)CC(O)(CC(=O)OCC)C(=O)OCC,inactive,inactive,inactive,inactive,inactive,inactive,inactive,inactive,inactive,,inactive,,
Cc1c(N=C=O)cccc1N=C=O,inactive,inactive,inactive,inactive,inactive,inactive,inactive,inactive,inactive,inactive,inactive,,
CCCc1nc(C)c2c(=O)[nH]c(-c3cc(S(=O)(=O)N4CCN(CC)CC4)ccc3OCC)nn12,inactive,inactive,inactive,inactive,inactive,inactive,inactive,inactive,inactive,inactive,inactive,,
CCc1ccc2c(c1)C(=O)c1ccccc1C2=O,inactive,inactive,inactive,1.72 µM (active),inactive,5.03 µM (active),inactive,inactive,inactive,27.3 µM (active),inactive,,
O=C(O)c1ccncc1,inactive,inactive,inactive,inactive,inactive,73 µM (active),,,,,inactive,inactive,
CC(C)(C)c1ccc(CCC=O)cc1,inactive,inactive,inactive,inactive,inactive,,inactive,inactive,inactive,inactive,inactive,,
Cc1ccccc1CCO,inactive,inactive,inactive,inactive,inactive,inactive,inactive,inactive,,,inactive,inactive,inactive
CC(C)Cc1nccs1,inactive,inactive,inactive,inactive,inactive,inactive,inactive,,inactive,inactive,inactive,,
CCOc1cc(OCC)c(C(C)=O)cc1OCC,inactive,inactive,inactive,inactive,30.1 µM (active),inactive,,26.8 µM (active),inactive,23.9 µM (active),,,inactive
CCCCCCCCCCCCSCCOCCO,inactive,inactive,inactive,inactive,inactive,inactive,inactive,inactive,,,inactive,,inactive
CCC1=C(C)CN(C(=O)NCCc2ccc(S(=O)(=O)NC(=O)NC3CCC(C)CC3)cc2)C1=O (stereo not drawn),inactive,inactive,inactive,inactive,inactive,inactive,inactive,inactive,,,inactive,,inactive
N#C[C@@H]1CC(F)(F)CN1C(=O)CNC1CC2CCC(C1)N2c1ncccn1 (stereo partly drawn),inactive,inactive,inactive,inactive,inactive,inactive,inactive,,,,inactive,,inactive
Oc1ccc(Oc2ccccc2)cc1,inactive,inactive,inactive,inactive,inactive,inactive,inactive,,inactive,,inactive,,
N#CCCCC(C#N)CCC#N (stereo not drawn),inactive,inactive,inactive,inactive,inactive,inactive,inactive,inactive,,,inactive,inactive,inactive
O=C(O)COCC(=O)O,inactive,inactive,inactive,inactive,inactive,inactive,inactive,,inactive,inactive,,,
CCCC(=O)OCCC(C)C,inactive,inactive,inactive,inactive,inactive,inactive,inactive,,,,inactive,,
COc1ccc(/C=C/c2cc(OC)cc(=O)o2)cc1,inactive,inactive,inactive,2.79 µM (active),,5.15 µM (active),inactive,inactive,inactive,6.26 µM (active),inactive,7.88 µM (active),
CC(=O)Oc1cccc2c1C(=O)c1c(OC(C)=O)cc(C(=O)O)cc1C2=O,inactive,inactive,inactive,inactive,29.8 µM (active),inactive,,,inactive,inactive,inactive,,21.1 µM (active)
O=C(C1CCCCC1)N1CC(=O)N2CCCc3ccccc3C2C1 (stereo not drawn),inactive,inactive,inactive,inactive,,inactive,inactive,,,,,,
C/C(=C(\CCO)SS/C(CCO)=C(\C)N(C=O)Cc1cnc(C)nc1N)N(C=O)Cc1cnc(C)nc1N,inactive,inactive,inactive,inactive,inactive,inactive,inactive,inactive,,,inactive,inactive,inactive
